According to the supplement of paper PMC10849652:
The full data set covers some 7,900 targets. This sample favours those with a hit. About 0.6% of all pairs of compound and target were hits. A number with no mark means an inactive call.

Key:
Test in all cases: log2 fold change, soluble protein after heating vs DMSO (PISA); higher = thermal stabilisation; K562 cells, 10 uM, 30 min; active = over 0.2 and 3.5 SD of the protein, either way, in both replicates (recomputed)
saracatinib = compound: CN1CCN(CCOc2cc(OC3CCOCC3)c3c(Nc4c(Cl)ccc5c4OCO5)ncnc3c2)CC1 [saracatinib]
In short: (§1)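 Thermal stability values are relative to control samples and come from duplicates. They are expressed as log2 fold changes. For measurement, K562 cells (2×10^6 cells/mL) received 10 μM compound for 30 min, and aliquots were heated for 3 min over 48°C-58°C, pooled, and extracted at 4°C in PBS with 0.5% NP-40. Soluble protein, the supernatant after 21,000xg for 90 min, was quantified by TMTpro 16plex LC-MS/MS with equalised channel sums.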

sotrastaurin = compound: CN1CCN(c2nc(C3=C(c4c[nH]c5ccccc45)C(=O)NC3=O)c3ccccc3n2)CC1 [sotrastaurin]
In short: as §1

alvocidib = compound: CN1CC[C@H](c2c(O)cc(O)c3c(=O)cc(-c4ccccc4Cl)oc23)[C@H](O)C1 [alvocidib]
In short: as §1

Tubastatin A = compound: CN1CCc2c(c3ccccc3n2Cc2ccc(C(=O)NO)cc2)C1 [Tubastatin A]
In short: as §1

[1] = compound: CNC(=O)C1=CC=CC=C1NC2=NC(=NC=C2Cl)NC3=C(C=C(C=C3)N4CCOCC4)OC
In short: as §1

defactinib = compound: CNC(=O)c1ccc(Nc2ncc(C(F)(F)F)c(NCc3nccnc3N(C)S(C)(=O)=O)n2)cc1 [defactinib]
In short: as §1

rucaparib = compound: CNCc1ccc(-c2[nH]c3cc(F)cc4c3c2CCNC4=O)cc1 [rucaparib]
In short: as §1

[2] = compound: CNc1nc(-c2ccc3c(N)n[nH]c3c2)cc(N2C[C@@H](C(=O)NC3CCCCC3)CC[C@H]2C)n1
In short: as §1

encorafenib = compound: COC(=O)N[C@@H](C)CNc1nccc(-c2cn(C(C)C)nc2-c2cc(Cl)cc(NS(C)(=O)=O)c2F)n1 [encorafenib]
In short: as §1

[3] = compound: COC(=O)[C@H](CCSC)NC(=O)C1=C(C=C(C=C1)NC[C@H](CS)N)C2=CC=CC=C2
In short: as §1

Chain of UniProt Q9H444 (Q9H444 whole entry, looked up): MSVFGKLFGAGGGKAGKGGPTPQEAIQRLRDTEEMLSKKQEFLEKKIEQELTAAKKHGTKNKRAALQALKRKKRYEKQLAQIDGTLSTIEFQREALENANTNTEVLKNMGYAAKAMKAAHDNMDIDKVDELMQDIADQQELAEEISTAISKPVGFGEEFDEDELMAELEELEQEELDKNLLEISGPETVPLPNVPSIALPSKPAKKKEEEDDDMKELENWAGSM
Chain of UniProt O15234 (O15234 whole entry, looked up): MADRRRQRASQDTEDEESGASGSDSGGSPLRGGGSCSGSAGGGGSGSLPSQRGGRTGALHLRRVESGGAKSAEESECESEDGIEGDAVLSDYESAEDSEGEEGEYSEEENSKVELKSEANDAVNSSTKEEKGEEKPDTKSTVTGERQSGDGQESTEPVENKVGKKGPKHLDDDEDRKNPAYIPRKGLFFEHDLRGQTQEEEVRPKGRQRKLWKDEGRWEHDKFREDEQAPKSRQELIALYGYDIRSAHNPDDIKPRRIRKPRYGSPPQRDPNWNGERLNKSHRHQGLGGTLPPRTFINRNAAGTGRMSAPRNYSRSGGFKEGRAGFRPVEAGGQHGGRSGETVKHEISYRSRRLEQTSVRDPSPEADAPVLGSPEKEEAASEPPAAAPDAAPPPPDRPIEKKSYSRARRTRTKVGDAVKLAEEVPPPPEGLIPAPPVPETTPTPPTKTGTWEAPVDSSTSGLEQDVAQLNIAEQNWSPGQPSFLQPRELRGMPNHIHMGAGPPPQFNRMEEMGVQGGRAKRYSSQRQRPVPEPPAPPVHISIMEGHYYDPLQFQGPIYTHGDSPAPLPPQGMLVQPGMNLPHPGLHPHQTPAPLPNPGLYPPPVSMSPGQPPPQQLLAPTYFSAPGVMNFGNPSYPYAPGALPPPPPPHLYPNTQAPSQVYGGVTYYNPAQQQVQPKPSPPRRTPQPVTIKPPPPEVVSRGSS
Chain of UniProt O95628 (O95628 whole entry, looked up): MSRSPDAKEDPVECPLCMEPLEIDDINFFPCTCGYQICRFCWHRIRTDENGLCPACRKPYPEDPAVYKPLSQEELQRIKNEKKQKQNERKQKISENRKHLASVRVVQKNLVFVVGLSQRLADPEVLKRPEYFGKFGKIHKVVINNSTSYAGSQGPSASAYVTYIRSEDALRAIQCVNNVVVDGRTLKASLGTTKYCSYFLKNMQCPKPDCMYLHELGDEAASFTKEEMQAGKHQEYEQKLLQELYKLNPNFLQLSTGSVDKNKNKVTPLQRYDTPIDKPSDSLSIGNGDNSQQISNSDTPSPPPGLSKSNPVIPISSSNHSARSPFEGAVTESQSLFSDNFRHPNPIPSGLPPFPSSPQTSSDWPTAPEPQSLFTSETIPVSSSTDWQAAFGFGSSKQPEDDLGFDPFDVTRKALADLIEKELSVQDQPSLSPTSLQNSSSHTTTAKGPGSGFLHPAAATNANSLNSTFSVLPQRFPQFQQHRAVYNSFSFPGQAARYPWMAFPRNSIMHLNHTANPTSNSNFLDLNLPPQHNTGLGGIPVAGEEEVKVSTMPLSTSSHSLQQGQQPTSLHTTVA
Chain of UniProt Q5T5Y3 (Q5T5Y3 whole entry, looked up): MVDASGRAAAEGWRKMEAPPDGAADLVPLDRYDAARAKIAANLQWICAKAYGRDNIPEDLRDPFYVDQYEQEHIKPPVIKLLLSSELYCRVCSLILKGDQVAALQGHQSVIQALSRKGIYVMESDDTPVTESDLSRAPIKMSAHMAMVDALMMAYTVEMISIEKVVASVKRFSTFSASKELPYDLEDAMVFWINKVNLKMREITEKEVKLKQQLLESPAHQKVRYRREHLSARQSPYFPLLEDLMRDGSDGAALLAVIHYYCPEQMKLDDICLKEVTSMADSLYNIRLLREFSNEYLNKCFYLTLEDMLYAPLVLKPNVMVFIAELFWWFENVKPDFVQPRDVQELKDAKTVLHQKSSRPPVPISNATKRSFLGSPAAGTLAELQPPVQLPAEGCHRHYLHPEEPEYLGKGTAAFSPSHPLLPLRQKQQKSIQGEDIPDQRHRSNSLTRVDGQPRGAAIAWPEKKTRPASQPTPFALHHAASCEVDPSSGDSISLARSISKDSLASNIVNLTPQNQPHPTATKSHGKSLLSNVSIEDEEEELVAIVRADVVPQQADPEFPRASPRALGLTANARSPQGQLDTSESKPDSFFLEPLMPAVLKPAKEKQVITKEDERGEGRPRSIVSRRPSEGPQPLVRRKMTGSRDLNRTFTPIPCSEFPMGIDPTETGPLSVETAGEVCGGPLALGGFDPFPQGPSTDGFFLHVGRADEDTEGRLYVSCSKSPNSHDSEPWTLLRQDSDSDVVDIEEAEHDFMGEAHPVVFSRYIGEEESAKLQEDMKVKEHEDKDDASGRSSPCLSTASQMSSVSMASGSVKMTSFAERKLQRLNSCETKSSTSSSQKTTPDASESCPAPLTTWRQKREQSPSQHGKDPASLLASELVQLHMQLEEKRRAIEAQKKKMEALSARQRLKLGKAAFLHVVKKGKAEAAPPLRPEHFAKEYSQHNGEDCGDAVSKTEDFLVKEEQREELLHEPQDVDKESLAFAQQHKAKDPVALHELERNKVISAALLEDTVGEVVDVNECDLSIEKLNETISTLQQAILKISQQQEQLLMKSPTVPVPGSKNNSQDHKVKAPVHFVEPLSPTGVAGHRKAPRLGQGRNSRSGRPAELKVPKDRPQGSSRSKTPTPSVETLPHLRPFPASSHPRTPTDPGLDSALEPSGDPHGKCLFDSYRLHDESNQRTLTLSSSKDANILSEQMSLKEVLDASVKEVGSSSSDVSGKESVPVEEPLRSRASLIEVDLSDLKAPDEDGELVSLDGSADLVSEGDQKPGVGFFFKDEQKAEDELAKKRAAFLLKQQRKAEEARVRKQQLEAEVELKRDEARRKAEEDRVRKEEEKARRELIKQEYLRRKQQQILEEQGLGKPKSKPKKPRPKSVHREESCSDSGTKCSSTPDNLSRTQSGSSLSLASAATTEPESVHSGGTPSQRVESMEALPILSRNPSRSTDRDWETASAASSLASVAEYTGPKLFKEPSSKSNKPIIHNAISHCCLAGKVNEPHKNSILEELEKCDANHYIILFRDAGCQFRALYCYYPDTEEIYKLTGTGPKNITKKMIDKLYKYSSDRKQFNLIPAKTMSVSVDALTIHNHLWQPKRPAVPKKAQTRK
Chain of UniProt Q00535 (Q00535 whole entry, looked up): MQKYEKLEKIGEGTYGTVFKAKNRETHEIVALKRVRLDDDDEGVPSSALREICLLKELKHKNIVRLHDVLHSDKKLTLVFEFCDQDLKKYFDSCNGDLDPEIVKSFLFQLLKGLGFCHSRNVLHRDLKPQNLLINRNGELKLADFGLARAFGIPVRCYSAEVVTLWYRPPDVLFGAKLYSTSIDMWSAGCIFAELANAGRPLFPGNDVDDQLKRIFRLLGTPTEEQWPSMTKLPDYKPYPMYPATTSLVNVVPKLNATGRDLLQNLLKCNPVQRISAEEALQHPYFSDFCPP
Chain of UniProt P09497 (P09497 whole entry, looked up): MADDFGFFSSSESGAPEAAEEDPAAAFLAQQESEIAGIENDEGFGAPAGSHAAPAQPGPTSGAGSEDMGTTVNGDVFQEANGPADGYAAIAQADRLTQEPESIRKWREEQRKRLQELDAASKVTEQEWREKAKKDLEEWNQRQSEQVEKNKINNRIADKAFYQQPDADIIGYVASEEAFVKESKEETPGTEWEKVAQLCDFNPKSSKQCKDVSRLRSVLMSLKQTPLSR
Chain of UniProt Q5JTJ3 (Q5JTJ3 whole entry, looked up): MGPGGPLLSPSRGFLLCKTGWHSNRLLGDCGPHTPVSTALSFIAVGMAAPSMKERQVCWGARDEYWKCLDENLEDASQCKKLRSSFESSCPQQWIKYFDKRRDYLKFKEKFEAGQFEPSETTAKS
Chain of UniProt Q8N1G2 (Q8N1G2 whole entry, looked up): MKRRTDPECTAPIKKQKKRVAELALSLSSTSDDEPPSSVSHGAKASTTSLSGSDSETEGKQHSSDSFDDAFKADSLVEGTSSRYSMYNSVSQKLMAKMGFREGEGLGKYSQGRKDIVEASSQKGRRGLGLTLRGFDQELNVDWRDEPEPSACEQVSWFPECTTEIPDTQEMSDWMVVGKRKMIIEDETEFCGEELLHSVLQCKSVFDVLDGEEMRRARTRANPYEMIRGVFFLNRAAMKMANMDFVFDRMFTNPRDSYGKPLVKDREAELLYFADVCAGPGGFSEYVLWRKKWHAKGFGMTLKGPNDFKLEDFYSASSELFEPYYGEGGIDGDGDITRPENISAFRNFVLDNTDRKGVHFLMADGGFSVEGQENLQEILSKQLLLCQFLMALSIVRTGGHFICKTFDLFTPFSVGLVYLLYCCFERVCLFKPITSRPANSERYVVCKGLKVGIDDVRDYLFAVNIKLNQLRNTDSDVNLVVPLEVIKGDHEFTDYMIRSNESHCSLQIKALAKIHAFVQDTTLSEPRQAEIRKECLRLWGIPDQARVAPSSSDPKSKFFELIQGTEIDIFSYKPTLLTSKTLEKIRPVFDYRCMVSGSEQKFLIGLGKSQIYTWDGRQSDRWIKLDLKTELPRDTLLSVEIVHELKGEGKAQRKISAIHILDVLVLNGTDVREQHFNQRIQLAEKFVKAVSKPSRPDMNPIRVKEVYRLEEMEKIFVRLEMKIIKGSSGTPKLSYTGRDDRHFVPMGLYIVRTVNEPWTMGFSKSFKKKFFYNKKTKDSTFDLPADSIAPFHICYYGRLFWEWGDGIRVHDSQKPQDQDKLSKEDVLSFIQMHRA
Chain of UniProt Q96G23 (Q96G23 whole entry, looked up): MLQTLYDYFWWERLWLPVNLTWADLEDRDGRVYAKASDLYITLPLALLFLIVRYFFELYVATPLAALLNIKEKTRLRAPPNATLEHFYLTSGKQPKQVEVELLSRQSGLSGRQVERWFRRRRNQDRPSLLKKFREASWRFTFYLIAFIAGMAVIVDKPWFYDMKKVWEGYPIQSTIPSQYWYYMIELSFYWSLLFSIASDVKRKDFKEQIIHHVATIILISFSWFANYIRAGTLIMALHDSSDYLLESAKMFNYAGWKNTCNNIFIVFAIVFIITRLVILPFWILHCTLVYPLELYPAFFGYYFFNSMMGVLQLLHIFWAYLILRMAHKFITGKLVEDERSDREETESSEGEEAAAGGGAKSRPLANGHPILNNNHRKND

Target	log2 fold change (saracatinib)	log2 fold change (sotrastaurin)	log2 fold change (alvocidib)	log2 fold change (Tubastatin A)	log2 fold change [1]	log2 fold change (defactinib)	log2 fold change (rucaparib)	log2 fold change [2]	log2 fold change (encorafenib)	log2 fold change [3]
CAD (UniProt P27708)	-0.112	0.022	0.076	-0.044	-0.211	0.097	0.132	0.052	0.052	-0.051
CERS2 (UniProt Q96G23)	0.012	-0.033	-0.018	-0.056	-0.121	-0.001	0.002	-0.048	0.017	0.03
CES2 isoform 4 (UniProt O00748)	0.04	0.196	0.065	0.115	0.247	-0.164	0.3	0.218	-0.145	0.044
CASC3 (UniProt O15234)	-0.015	0.067	0.6 (active)	-0.06	0.021	0.323	0.158	-0.126	-0.089	0.073
COA6 isoform 2 (UniProt Q5JTJ3)	0.175	0.063	0.012	0.07	0.354	-0.022	-0.068	0.138	-0.055	0.072
CCZ1 (UniProt P86791)	0.079	-0.003	-0.052	-0.016	0.012	-0.018	-0.006	-0.025	-0.01	-0.019
CBR1 (UniProt P16152)	0.02	-0.005	-0.098	-0.059	0.011	-0.041	-0.01	-0.003	-0.024	0.004
COX5A (UniProt P20674)	-0.063	0.025	-0.063	-0.015	0.043	-0.016	0.011	0.007	-0.036	0.11
CHMP4B (UniProt Q9H444)	0.021	-0.061	0.017	-0.024	-0.026	-0.017	0.02	-0.019	-0.055	0.054
CCAR1 (UniProt Q8IX12)	-0.038	-0.027	-0.17	-0.001	-0.039	-0.021	0.026	0.086	-0.005	-0.033
CBX5 (UniProt P45973)	-0.04	-0.001	-0.115	0.078	-0.026	-0.205	-0.022	0.043	0.009	-0.012
CDK12 (UniProt Q9NYV4)	-0.113	-0.406	0.122	0.165	-0.309	-0.052	0.072	0.003	0.09	0.157
CPQ (UniProt Q9Y646)	0.039	-0.012	0.045	0.02	-0.049	-0.035	-0.042	-0.031	0.008	0.006
CHP1 (UniProt Q99653)	-0.09	0.068	-0.046	0.041	0.085	-0.006	0.068	-0.219	-0.016	0.021
C15orf41 (UniProt Q9Y2V0)	0.009	0.042	-0.042	0.011	-0.137	-0.008	0.081	-0.017	0.01	0.079
CLCN7 (UniProt P51798)	0.004	-0.112	0.007	-0.071	0.044	0.025	-0.052	-0.156	0.151	-0.04
CNOT2 (UniProt Q9NZN8)	-0.044	0.007	-0.071	-0.005	-0.006	-0.024	0.052	0	0.012	-0.021
CDC42SE1 (UniProt Q9NRR8)	0.074	-0.033	-0.019	-0.562 (active)	0.228	-0.041	0.087	0.01	-0.032	0.077
CMTR1 (UniProt Q8N1G2)	0.009	0.018	-0.053	-0.052	0.045	-0.026	0.003	0.099	0.06	-0.091
CHD4 isoform 2 (UniProt Q14839)	-0.006	-0.25	-0.135	0.03	0	-0.247	0.043	0.041	0.133	0.017
CLTB (UniProt P09497)	0.064	0.017	0.078	-0.019	-0.034	0.063	-0.039	-0.009	-0.014	0.031
CLUH, A0A494C0R8	-0.037	-0.058	-0.009	-0.088	0.09	-0.068	0.16	0.138	0.032	0.102
CAMSAP1 isoform 3 (UniProt Q5T5Y3)	-0.084	-0.175	-0.027	0.071	-0.191	0.051	0.048	-0.071	0.065	0.017
CSNK2A1 (UniProt P68400)	0.016	0.059	-0.082	-0.019	0.263 (active)	-0.113	-0.079	-0.045	-0.038	-0.034
CDK19 (UniProt Q9BWU1)	0.006	0.035	0.585 (active)	-0.104	-0.209	0.046	0.345	0.03	-0.086	-0.005
CDK9 isoform 2 (UniProt P50750)	-0.028	-0.018	0.405 (active)	0.01	-0.07	0.03	0.084	0.036	0.079	-0.091
CDK5 (UniProt Q00535)	-0.008	0.094	0.142	-0.013	0.029	0.143	0.05	0.006	0.049	-0.042
CNOT4 isoform 6 (UniProt O95628)	0	0.003	-0.095	-0.003	-0.014	-0.03	-0.044	-0.07	-0.023	-0.015
CHMP4C (UniProt Q96CF2)	0	0.042	0.02	-0.009	-0.173	-0.047	-0.032	-0.138	-0.097	0.007
CRLS1 (UniProt Q9UJA2)	0.144	-0.282	0.02	-0.079	0.043	-0.088	-0.088	-0.052	0.004	0.067
